Experiment [1] in a line: A CellTox Green Cytotoxicity Assay to monitor cytotoxicity in HepG2 cells - 0 hour (AID 1224882). Note: nearly all actives have a fitted effect of over 35% in size. Summed up: (§1)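 First, HepG2 cells (600/well) mixed with reagent were plated; second, after 5 h at 37 C they received compounds via pintool; third, fluorescence was measured at 0 h through 40 h at 8 h intervals.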
Experiment [2] is described as follows: A CellTox Green Cytotoxicity Assay to monitor cytotoxicity in HepG2 cells - 32 hour (AID 1224883). Note: nearly all actives have a fitted effect of over 50% in size. Note: potency is the fitted concentration of half-maximal effect. The essentials:
as §1

Experiment [3] can be described thus: qHTS RealTime-Glo MT Cell Viability Assay in HepG2 cells - 16 hour (AID 1224885). Note: nearly all actives have a fitted effect of over 50% in size. Note: potency is the fitted concentration of half-maximal effect. The essentials: (§2)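 Cell number in HepG2 cultures estimated from NanoLuc luminescence generated by metabolic reduction of a prosubstrate by living cells. The homogeneous, nonlytic format allowed repeated reads at 0, 8, 16, 24, 32 and 40 h of compound exposure.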
(In general: Quantitative high-throughput screening tests each substance at several concentrations.)

A short description of experiment [4]: qHTS RealTime-Glo MT Cell Viability Assay in HEK293 cells - 24 hour (AID 1224886). Note: nearly all actives have a fitted effect of over 50% in size. Note: potency is the fitted concentration of half-maximal effect. Summed up:
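Homogeneous bioluminescent viability format in HEK293 cells (600 cells/well). Following 5 h at 37 C/5% CO2, 23 nL compound was pintooled; the signal was measured repeatedly during 40 h incubation.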

The nature of experiment [5]: A CellTox Green Cytotoxicity Assay to monitor cytotoxicity in HEK293 cells - 16 hour (AID 1224888). Note: nearly all actives have a fitted effect of over 35% in size. The essentials: (§3)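 Dead-cell fluorescence measured kinetically: asymmetric cyanine dye, HEK293, 600 cells/well, 5 h settle, 23 nL cpd/DMSO, 37 C, reads 0–40 h every 8 h.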
The nature of experiment [6]: qHTS RealTime-Glo MT Cell Viability Assay in HepG2 cells - 0 hour (AID 1224889). Note: nearly all actives have a fitted effect of over 50% in size. Note: potency is the fitted concentration of half-maximal effect. Summed up:
as §2

Experiment [7] in a line: A CellTox Green Cytotoxicity Assay to monitor cytotoxicity in HepG2 cells - 8 hour (AID 1224890). Note: nearly all actives have a fitted effect of over 45% in size. Summed up:
as §1

Experiment [8] can be described thus: A CellTox Green Cytotoxicity Assay to monitor cytotoxicity in HEK293 cells - 8 hour (AID 1224884). Note: nearly all actives have a fitted effect of over 35% in size. Summed up: as §3
Experiment [9] can be described thus: qHTS RealTime-Glo MT Cell Viability Assay in HEK293 cells - 8 hour (AID 1224887). Note: nearly all actives have a fitted effect of over 50% in size. Note: potency is the fitted concentration of half-maximal effect. Summed up: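 600 HEK293 cells per well, dispensed already mixed with RealTime-Glo MT reagents. Compound dosing came 5 h later. The same wells were read for luminescence at 0, 8, 16, 24, 32 and 40 h of exposure at 37 C.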

“And” between values parts separate entries of the source, which are not always exact repeats. Equal values may be shown once. Inconclusive results are not listed. The source made the active and inactive calls. Calls come from the whole dose curve; as a rule, active = well fitted curve in the direction sought with a large enough effect in the repeat runs; inconclusive = weak or mixed curves; inactive = no such curve, though single readings can be large; an effect the other way counts as inactive or inconclusive.

`CC(=O)O[C@H]1CC[C@@]2(C)C(=CC[C@@H]3[C@@H]2CC[C@]2(C)C(=O)CC[C@@H]32)C1`: the Potency result in [1], in experiment [2], in experiment [3], in [5], in experiment [6] and in experiment [7] was “inactive” in each case. Also, the Potency in experiment [4] was 54.9 µM (active).
As for `Clc1ccc(Oc2ccccc2)cc1`, the Potency entry in experiment [1], in [2], in [8], in experiment [3], in experiment [9] and in [5] was “inactive” throughout. Besides, the Potency result in experiment [6] and in experiment [7] was “inactive” each time.
On to `CN(C)c1ccc(N=Nc2ccccc2)cc1`, for which the Potency entry in experiment [1], in [2], in [3], in experiment [6] and in [7] was “inactive” in each case.
`OC(Cc1ccccc1Cl)(Cn1cncn1)C1(Cl)CC1` (configuration not stated): the Potency result in experiment [1], in experiment [2], in experiment [8], in experiment [3], in [5] and in experiment [7] was “inactive” each time. Besides, in experiment [6], the Potency was 24.5 µM (active).
As to `Clc1ccc(-c2ccccc2)cc1`, the Potency result in experiment [1], in experiment [2], in experiment [3], in [9], in [5] and in experiment [6] was “inactive” each time. In addition, the Potency result in experiment [7] is “inactive”.
As to `O=[N+]([O-])c1ccc2ccc3cccc4ccc1c2c34`, the Potency result in [1], in experiment [2], in [3], in [4], in experiment [9] and in experiment [6] was “inactive” each time. Also, the Potency entry in [7] is “inactive”.
For `CCOCn1c(-c2ccc(Cl)cc2)c(C#N)c(Br)c1C(F)(F)F`, the Potency result in experiment [1], in [8], in experiment [6] and in experiment [7] was “inactive” each time. For the same compound, the figures for the Potency in experiment [2], in experiment [4] and in [9] were 12.3 µM (active), 4.9 µM (active) and 19.5 µM (active), respectively.
Take `Cc1cc(N=Nc2ccccc2C)ccc1N`: the Potency result in experiment [1], in experiment [8], in [6] and in [7] was “inactive” each time. The Potency in experiment [4] is 21.9 µM (active) and 19.5 µM (active); in [9], 21.9 µM (active) and 19.5 µM (active).
For the compound `OC(c1ccc(Cl)cc1)(c1ccc(Cl)cc1)C(Cl)(Cl)Cl`, the Potency result in experiment [1], in experiment [2], in experiment [3], in [6] and in experiment [7] was “inactive” each time. Besides, the Potency in [9] was 49 µM (active).
For the compound `ClCc1ccc(Cl)cc1Cl`, the Potency entry in [1], in [2], in experiment [3], in experiment [4], in experiment [9] and in experiment [6] was “inactive” in each case. Moreover, the Potency result in experiment [7] was “inactive”.
Turning to `Nc1ccc(Sc2ccc(N)cc2)cc1`, the Potency result in experiment [1], in experiment [8], in experiment [3], in experiment [4], in experiment [9] and in [6] was “inactive” in each case. For the same compound, in experiment [2], the Potency is 4.36 µM (active).
Regarding `Oc1c(Cl)c(Cl)cc(Cl)c1Cl`, the Potency entry in experiment [1], in [2], in [8], in experiment [3], in [6] and in experiment [7] was “inactive” each time. For the same compound, in experiment [4], the Potency is 47.6 µM (active).
For `ClC1=C(Cl)[C@]2(Cl)[C@H]3[C@H]([C@H]4C=C[C@H]3C4)[C@@]1(Cl)C2(Cl)Cl`, the Potency result in experiment [1], in [2], in experiment [3], in experiment [9], in experiment [5] and in [6] was “inactive” in each case. Further, the Potency entry in [7] is “inactive”.
As to `ClC(Cl)=C(c1ccc(Cl)cc1)c1ccc(Cl)cc1`, the Potency result in [1], in experiment [2], in [8], in [3], in experiment [6] and in experiment [7] was “inactive” throughout.
With `CCCN(CC)CC1COC2(CCC(C(C)(C)C)CC2)O1` (configuration not stated), the Potency result in [1], in experiment [2], in [3], in [4], in experiment [9] and in experiment [5] was “inactive” each time. For the same compound, the Potency entry in experiment [6] and in experiment [7] was “inactive” in each case.
With `ClCc1ccccc1CCl`, the Potency result in experiment [1], in [8], in experiment [3], in experiment [9], in [5] and in experiment [6] was “inactive” each time. In addition, the Potency result in experiment [7] is “inactive”.
`O=C(O)COc1nc(Cl)c(Cl)cc1Cl`: the Potency entry in experiment [3], in experiment [9] and in experiment [6] was “inactive” throughout.
As for `COc1cccc(C(=O)CCN[C@@H](C)[C@H](O)c2ccccc2)c1`, the Potency entry in experiment [1], in experiment [8], in experiment [9], in experiment [6] and in experiment [7] was “inactive” in each case.
Turning to `ClC1=C(Cl)[C@]2(Cl)[C@@H]3[C@@H](Cl)[C@H](Cl)C[C@@H]3[C@@]1(Cl)C2(Cl)Cl`, the Potency entry in [1], in [2], in experiment [8], in [3], in experiment [4] and in experiment [9] was “inactive” throughout. In addition, the Potency entry in experiment [6] and in experiment [7] was “inactive” throughout.
In the case of `CC1(c2ccc(Oc3ccccc3)cc2)OC(=O)N(Nc2ccccc2)C1=O` (configuration not stated), the Potency result in experiment [1] and in experiment [6] was “inactive” throughout. Moreover, the Potency in experiment [3] is 49.3 µM (active); in experiment [4] it was 43.9 µM (active).
For `CC(C)(C)C(O)/C(=C\c1ccc(Cl)cc1Cl)n1cncn1` (configuration not stated), the Potency result in [1], in experiment [5], in experiment [6] and in [7] was “inactive” throughout. The Potency was 59.3 µM (active) in [2], 26.5 µM (active) in experiment [4] and 47.1 µM (active) in [9].
In the case of `CCOC(=O)CC(=O)CCl`, the Potency entry in experiment [1], in experiment [2], in [8], in [3], in [5] and in experiment [6] was “inactive” each time. For the same compound, in [7], the Potency result is “inactive”. Also, the Potency in experiment [4] is 43.6 µM (active).
Consider `Oc1ccc2ccc3cccc4ccc1c2c34`, for which the Potency result in experiment [1] and in experiment [6] was “inactive” each time. Further, the Potency is 54.9 µM (active) in experiment [2], 49 µM (active) in experiment [3] and 13.8 µM (active) in experiment [9].
Take `Clc1ccc(C(Cl)(Cl)Cl)c(Cl)c1`: the Potency result in experiment [1], in experiment [3], in experiment [9], in experiment [6] and in experiment [7] was “inactive” throughout.
Consider `BrC(Br)C(Br)(Br)Br`, for which the Potency result in experiment [1], in [8], in [3], in [6] and in experiment [7] was “inactive” in each case. The Potency in [4] is 24.7 µM (active).
For the compound `CC(Cl)CN(C)C` (configuration not stated), the Potency entry in experiment [1], in experiment [2], in experiment [3], in experiment [6] and in [7] was “inactive” throughout.
For `CCN(CC)c1c([N+](=O)[O-])cc(C(F)(F)F)c(N)c1[N+](=O)[O-]`, the Potency result in [1], in [8] and in experiment [6] was “inactive” in each case. In addition, the results for the Potency in [4] and in experiment [9] were 17.4 µM (active) and 6.92 µM (active), respectively.
With `CC(=O)[O-].CC(=O)[O-].O.O.[Cd+2]`, the Potency result in experiment [1], in [8], in experiment [6] and in experiment [7] was “inactive” each time. In [2], the Potency is 27.2 µM (active).
Take `O=CC(Br)(Br)Br`: the Potency entry in [1], in experiment [8], in experiment [9], in [5], in experiment [6] and in experiment [7] was “inactive” in each case. Besides, the Potency was 38.8 µM (active) in [2] and 48.8 µM (active) in experiment [3].
Consider `CC(C)(c1ccc(O)c(-c2ccccc2)c1)c1ccc(O)c(-c2ccccc2)c1`, for which the Potency result in experiment [1] and in [6] was “inactive” throughout. In addition, the Potency was 49 µM (active) in experiment [2], 49 µM (active) in [3], 21.9 µM (active) in experiment [4] and 21.9 µM (active) in experiment [9].
For the compound `O=C(CCl)Nc1ccccc1`, the Potency result in experiment [1], in experiment [2], in experiment [3], in experiment [9], in experiment [5] and in [6] was “inactive” in each case. In experiment [7], the Potency entry is “inactive”. Besides, the Potency in experiment [4] is 43.6 µM (active).
As for `CC1(C)CC/C(=C/c2ccc(Cl)cc2)C1(O)Cn1cncn1` (configuration not stated), the Potency entry in [1], in [8], in [3], in experiment [6] and in experiment [7] was “inactive” throughout. Moreover, in experiment [4], the Potency is 24.4 µM (active).
As for `O=[N+]([O-])c1cc([N+](=O)[O-])c2ccccc2c1`, the Potency result in [1], in [2], in experiment [4] and in experiment [9] was “inactive” throughout.
For `O=S(=O)(c1ccc(Cl)cc1)c1ccc(Cl)cc1`, the Potency entry in experiment [1], in [2], in experiment [3], in experiment [5], in experiment [6] and in [7] was “inactive” each time.
For `C[C@]12CC[C@H]3[C@@H](CCC4=CC(=O)CC[C@@]43C)[C@@H]1CC[C@@H]2O`, the Potency entry in experiment [1], in [2], in experiment [8], in experiment [3], in [9] and in experiment [5] was “inactive” throughout. The Potency entry in experiment [7] was “inactive”. Moreover, the Potency in [6] is 21.7 µM (active).
Turning to `Nc1ccc(Cl)cc1C(=O)c1ccccc1`, the Potency entry in experiment [1], in [2], in [3], in [6] and in experiment [7] was “inactive” throughout.
Turning to `CC(C)(O)c1cnn2c(-c3ccc(F)c(-c4c(F)cccc4C#N)c3)cnc2n1`, the Potency entry in experiment [1], in [2], in experiment [8], in experiment [3], in experiment [5] and in [7] was “inactive” each time. Moreover, in experiment [9], the Potency was 6.16 µM (active).
Consider `Oc1ccc(C2(c3ccc(O)cc3)CCCCC2)cc1`, for which the Potency entry in experiment [1], in experiment [3], in experiment [6] and in experiment [7] was “inactive” in each case.
